Results as given in PubChem BioAssay (EPA / NIEHS).
Active and inactive are the calls of the source. Rule for the calls: active = hit-call score of the fitted dose curve at least 0.9, where 1 is the maximum; inactive = score below 0.9.

What follows are compounds tested on Glutamate-cysteine ligase regulatory (GCLM), GCLM (gene 2730) (assay: LTEA_HepaRG_GCLM: Life Technologies and Expression Analysis (LTEA) Assay for Glutamate-cysteine ligase regulatory (GCLM) using HepaRG (AID 2283500)). Settings: mRNA level, 48 h; actives raise or lower the signal.
Protocol: LTEA_HepaRG is a cell based, multiplexed-readout assay that uses HepaRG, a human liver cell line, with measurements taken at 48 hours after chemical dosing on a 96-well plate.LTEA_HepaRG_GCLM is one of 102 assay component(s) measured in the LTEA HepaRG cell culture assay. It is a marker of Cell proliferation, survival, death.Data from the assay component LTEA_HepaRG_GCLM was analyzed into 1 endpoint. This assay endpoint, LTEA_HepaRG_GCLM, was analyzed with bidirectional fitting relative to DMSO as the negative control and baseline of activity. Using a type of inducible reporter, measures of mRNA induction for gain or loss-of-signal activity can be used to understand regulation of transcription factor activity. To generalize the intended target to other relatable targets, this assay endpoint is annotated to the ligase intended target family, where the subfamily is C-N ligase.
A total of 1060 chemcials from the ToxCast library were tested in eight-point concentration-response experiments. Cell culture and cytotoxicity assays were conducted at Thermo Fisher Scientific's Custom Services facility (Madison, WI). A single lot of human HepaRG cells (Thermo Fisher Scientific, Frederick, MD) was used for the cell culture experiments. 96-well format collagen type I coated plates of human HepaRG cells were prepared using established methods. Briefly, cryopreserved HepaRG cells were thawed, plated at a density of approximately 100,000 cells/well in HepaRG Thaw, Plate, and General Purpose media (HPRG770, Thermo Fisher Scientific), and incubated for 48 hours. 0.5% DMSO was selected as vehicle control to balance the requisite need of DMSO in HepaRG cultures to maintain differentiation (for example, baseline metabolism, proportions of hepatocytes vs. cholangiocytes), while enabling further hepatic receptor pathway activation (for example, PXR and CAR) in response to chemical exposure. 48 hours after plating, the culture medium was replaced with HepaRG Serum-Free Incudtion Media. Cells were exposed to each test chemical in duplicate and maintained in CO2 incubators for another 48 hours. Chemical plates were thawed to room temperature and 200x concentrations of treatment groups were prepared. 8-point conentration-reponse curves were made with the highest exposure at 100 uM, followed by half-log dilutions, all in 0.5% DMSO. Each test plate contained variouse controls, induction positive controls (1mM phenobarbital), cytotoxicity positive controls ([…] aflatoxin B1), vehicle controls (0.5% DMSO), and total lysis controls (0.5% DMSO). Cell morphology images were taken using an Essen IncuCyte FLR automated microscope, with six 96-well plates imaged in about 24 minutes. Images were captured and exported and JPEG files. Spent culture media was transfered to black-well plates for the LDH assay, and remaining media was sorted at -80 C for later use. Cells were treated with RLT buffer and frozen until shipped for gene expression analysis. Total RNA was isolated from the cell suspension in 75 uL of Buffer RLT (Qiagen, Germantown, MD 20874) by Quintiles/Expression Analysis (Durham, NC) using a custom isolation procedure. Total RNA from each plate well was transferred to a preamplification plate. Fluidigm's 96.96 Dynamic ArrayTM (Fluidigm, Amsterdam, the Netherlands) technology was used for gene expression analyses by quantitative reverse transcription polymerase chain reaction (qRT-PCR, performed by Quintiles/Expression Analysis, Durham, NC)89. Standard TaqManTM Assays (Applied Biosystems/ThermoFisher Scientific, Foster City, CA) were used to assess the expression of 93 genes selected based on their selectivity and sensitivity to important hepatic receptors known to be modulated by environmental chemicals; importance in human hepatocyte functionality; and hepatotoxicity. […]

SMILES | outcome | AC50
CCCCCCCCCC | inactive | –
CCN(CC)C(=S)SSC(=S)N(CC)CC | inactive | –
CCCC(CCC)C(=O)O | inactive | –
c1ccc2cc3ccccc3cc2c1 | inactive | –
CC(C)C(=O)Nc1ccc([N+](=O)[O-])c(C(F)(F)F)c1 | – | 50 µM (active)
CCCCCCCCCCCCCCCCOS(=O)(=O)O | inactive | –
NC(=O)NN=Cc1ccc([N+](=O)[O-])o1 | – | 9.92 µM (active)
Cn1cc[nH]c1=S | inactive | –
CCCc1ccccc1 | inactive | –
CC1(C)C(=O)N(Cl)C(=O)N1Cl | inactive | –
NC(N)=O | inactive | –
O=C(O)c1ccc2c(c1)nc(C(=O)NC1CCN(C3CC3)CC1)n2Cc1cc(-c2ccc(Cl)s2)on1 | inactive | –
CC(C)c1nnc2ccc(-c3ocnc3-c3cc(F)ccc3F)cn12 | inactive | –
CC(C)CCCCCCOC(=O)C1CCCCC1C(=O)OCCCCCCC(C)C (stereo not given) | inactive | –
OC(CCl)CCl | inactive | –
COCc1nnc(-c2ccc[n+]([O-])c2)n1-c1c(Cl)c(Cl)cc2[nH]c(=O)c(=O)[nH]c12 | inactive | –
CCOc1ccc2[nH]cc(C(=O)NCc3ccccc3)c(=O)c2n1 | inactive | –
Cc1nccn1-c1ccc(Sc2cccc(C3(C(N)=O)CCOCC3)c2)cc1 | – | 7.4 µM (active)
Cc1nc(-c2ccccn2)ncc1C(=O)Nn1cc(C)c2cc(F)ccc21 | inactive | –
NNC(=O)c1ccncc1 | inactive | –

SMILES | outcome | AC50
Cc1ccc(S(=O)(=O)NC(=O)NN2CCCCCC2)cc1 | inactive | –
OCc1ccccc1 | inactive | –
CCCCN1C(=O)[C@@H]([C@H](O)C2CCCCC2)NC(=O)C12CCN(Cc1ccc(Oc3ccc(C(=O)O)cc3)cc1)CC2 | inactive | –
CCn1nc(C)c2c1C(=O)NCC(c1ccc(O)cc1)=N2 | inactive | –
OCC(CO)(CO)CO | inactive | –
CCCCCOC(C)=O | inactive | –
O=C(O)c1cccc(C(=O)O)c1 | inactive | –
CCCCCCOC(=O)CC(CC(=O)OCCCCCC)(OC(=O)CCC)C(=O)OCCCCCC | inactive | –
CCc1cccc(CC)c1N | inactive | –
CC(=O)c1ccccc1 | inactive | –
O=c1[nH]cnc2c1ncn2[C@H]1CC[C@@H](CO)O1 | inactive | –
NC(=O)N1c2ccccc2C=Cc2ccccc21 | inactive | –
C[C@@H](Oc1ccc(CNC(=O)c2cccnc2Oc2ccc3c(c2)OCO3)c(F)c1)C(=O)O | inactive | –
Nc1ccn([C@@H]2O[C@H](CO)[C@@H](O)[C@@H]2O)c(=O)n1 | inactive | –
COc1cc(C(C)C)c2c(c1)S(=O)(=O)N(COc1cc(=O)n3cccc(OCCN4CCCCC4)c3n1)C2=O | inactive | –
O=C(O)c1cccc(C[C@@H]2COc3ccc(OCc4nc5cc(F)ccc5s4)cc3[C@@H]2O)c1 | inactive | –
CCc1ccc(O)c(C(C)(C)C)c1 | inactive | –
O=C(O)[C@H](O)[C@@H](O)C(=O)O | inactive | –
O=S1(=O)CCCO1 | inactive | –
OCCNCCO | inactive | –
